In paper PMC4336329 (PLoS ONE, 2015):
The campaign covered roughly 310,000 compounds. About 14,000 (4.5%) showed an effect of 50% or more. Effects have a minus sign here. The sample holds strong results, similar compounds and a random draw of the others, so the mix is not that of the screen.

molecular target: human ether-à-go-go-related gene (hERG) potassium channel (human, UniProt Q12809); assay: primary screen, population patch clamp on CHO cells stably expressing hERG; higher = less effect of the substance
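Further: peak tail current of the secondary pulse compared with the same well before compound.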

Chain of human ether-à-go-go-related gene (hERG) potassium channel (Q12809 whole entry, looked up): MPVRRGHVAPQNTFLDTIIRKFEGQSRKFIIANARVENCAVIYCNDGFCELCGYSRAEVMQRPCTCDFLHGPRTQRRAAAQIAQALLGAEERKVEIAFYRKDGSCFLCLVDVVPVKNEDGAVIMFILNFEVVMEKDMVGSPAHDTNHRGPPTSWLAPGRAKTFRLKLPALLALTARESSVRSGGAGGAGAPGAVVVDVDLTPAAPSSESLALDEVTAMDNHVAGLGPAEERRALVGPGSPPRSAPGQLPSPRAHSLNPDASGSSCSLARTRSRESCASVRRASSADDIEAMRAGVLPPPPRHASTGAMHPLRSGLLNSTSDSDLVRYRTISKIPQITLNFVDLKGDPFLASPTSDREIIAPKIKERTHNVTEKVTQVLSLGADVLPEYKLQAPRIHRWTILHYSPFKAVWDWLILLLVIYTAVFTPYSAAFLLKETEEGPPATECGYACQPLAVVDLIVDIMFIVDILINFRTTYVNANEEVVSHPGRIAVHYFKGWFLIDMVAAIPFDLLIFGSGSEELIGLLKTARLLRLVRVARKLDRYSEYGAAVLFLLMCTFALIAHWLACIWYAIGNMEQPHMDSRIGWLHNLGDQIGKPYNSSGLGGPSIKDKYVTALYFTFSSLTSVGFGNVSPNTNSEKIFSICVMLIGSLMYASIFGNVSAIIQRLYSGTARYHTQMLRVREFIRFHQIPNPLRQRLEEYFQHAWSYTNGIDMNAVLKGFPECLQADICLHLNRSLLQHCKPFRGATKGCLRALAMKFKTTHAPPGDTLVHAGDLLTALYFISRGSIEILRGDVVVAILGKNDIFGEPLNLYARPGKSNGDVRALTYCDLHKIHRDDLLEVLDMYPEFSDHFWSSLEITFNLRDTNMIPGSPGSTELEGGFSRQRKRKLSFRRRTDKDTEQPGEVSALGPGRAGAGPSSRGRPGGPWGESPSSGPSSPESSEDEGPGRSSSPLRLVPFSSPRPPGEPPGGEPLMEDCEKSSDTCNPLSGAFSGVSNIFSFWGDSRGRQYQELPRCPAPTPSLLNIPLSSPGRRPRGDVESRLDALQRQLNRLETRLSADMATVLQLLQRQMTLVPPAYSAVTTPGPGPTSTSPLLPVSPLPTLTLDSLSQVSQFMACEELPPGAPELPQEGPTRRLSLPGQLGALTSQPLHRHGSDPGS

Row | Compound | hERG current change (%, negative = inhibition) at 10uM
1 | CC1CC2=C(C(=O)O1)C(c1ccc(Cl)cc1)Nc1ccccc1N2 (stereo not drawn) | -6.21%
2 | Cc1ccc(NC(=O)CC2SC(=NC3CCCCC3)NC2=O)cc1 (stereo not drawn) | -9.82%
3 | NNC(=O)c1ccc(Oc2cc(Cl)cc(Cl)c2)o1 | 1.1%
4 | Cn1c(CNC(=O)c2ccccc2)nnc1SCC(=O)N1CCN(c2ccccc2)CC1 | 1.77%
5 | Cc1ccn2c(=O)nc(SCC(=O)N3N=C(c4cccs4)CC3c3ccc(F)cc3)nc2c1 (stereo not drawn) | -65%
6 | O=C(Nc1cc(S(=O)(=O)N2CCCCC2)ccc1Oc1ccccc1)C1=COCCO1 | -10.6%
7 | CCc1ccc(-c2cn(-c3nc(C)cc(C)n3)c(=N)o2)cc1 | -71.8%
8 | O=C(CC1C(=O)NCCN1Cc1ccccc1)NCCN1CCCCC1=O (stereo not drawn) | 19.1%
9 | Cc1cccc(C(=O)OCCN2CCOCC2)c1.Cl | 12.3%
10 | Cl.O=C(NCCCN1CCOCC1)c1c(O)c2ccccc2[nH]c1=O | -47.9%
11 | CCOC(=O)N1CCC(NC(=O)c2cccn3c(=O)c4cc(Br)ccc4nc23)CC1 | 3.69%
12 | O=C(CCCNC(=O)/C(=C/c1ccc(Br)cc1)NC(=O)c1ccccc1)OCc1ccccc1 | -38.8%
13 | COC(=O)CSc1nnc2n1C(C)(C)Cc1ccccc1-2 | 3.46%
14 | O=C(OCC#CCSc1nnc(-c2ccncc2)o1)c1cccs1 | -53.2%
15 | CC(C)Cn1c(SCC(=O)N2CCOCC2)nc2ccccc2c1=O | -5.9%
16 | COc1cccc(C(=O)N(Cc2ccccc2)Cc2cc3cc4c(cc3[nH]c2=O)OCCO4)c1 | -25.3%
17 | NC(=O)C[n+]1cccc2ccccc21.[I-] | 9.16%
18 | CC(=O)Nc1ccc(C(=O)NCCc2ccccc2)cc1 | 12.9%
19 | O=C(/C=C/c1ccccc1)NC(=O)c1ccccc1O | 9.95%
20 | Cc1ccc(S(=O)(=O)NC2=C(N3CCN(Cc4ccccc4)CC3)C(=O)c3ccccc3C2=O)cc1 | -16.5%
21 | O=C(c1cc2ccccc2o1)N1CCC(N2CCC(C(=O)N3CCCC3)CC2)CC1 | -55.7%
22 | CS(=O)(=O)NCCCCNc1ccc(C(F)(F)F)cc1[N+](=O)[O-] | -56.8%
23 | CCOc1ccc(N(C)S(=O)(=O)c2ccc(C)c(C(=O)NCc3ccccc3OC)c2)cc1 | -6.23%

Row | Compound | hERG current change (%, negative = inhibition) at 10uM
24 | COc1ccc(NS(=O)(=O)c2ccc(C(=O)N3CCN(Cc4ccccc4)CC3)cc2)cc1 | -17.1%
25 | O=C(O)c1ccccc1OCc1ccccc1Cl | 6.55%
26 | CCCn1nc(C(=O)NC2CC2)c2ccccc2c1=O | -19.8%
27 | CN(CCO)c1nc(N)c2c(N)nc3c(c2c1C#N)CC(=O)N3Cc1cccs1 | -29.6%
28 | CC(C)Cn1c(N)c(C(=O)NCCN2CCOCC2)c2nc3ccccc3nc21 | -72.7%
29 | Cc1ccc(S(=O)(=O)NCC(c2ccccc2)N2CCCCC2)cc1 (stereo not drawn) | 1.79%
30 | COc1cccc(CN2CCC(C(=O)N3CCN(Cc4ccc5c(c4)OCO5)CC3)CC2)c1OC | -39.5%
31 | CC1=CC(c2ccc(Cl)cc2)n2ncnc2N1 (stereo not drawn) | -9.02%
32 | O=C(Cc1ccccc1)N1CCN(Cc2ccc([N+](=O)[O-])cc2)CC1 | -63.4%
33 | CC(C)N1CCC(N2CCN(Cc3cc4c(cc3Cl)OCO4)CC2CCO)CC1 (stereo not drawn) | -18.5%
34 | Cc1ccc(NC(=O)CSc2nc3ccccc3c(=O)n2CCCC(=O)NCCCN2CCOCC2)cc1 | -52.6%
35 | Cc1nn(C)c(C)c1NC(=O)c1cnn2c(C(F)F)cc(-c3ccccc3)nc12 | 40.4%
36 | CC(=O)c1c(CC(=O)O)[nH]n(-c2nc3ccccc3s2)c1=O | 3.17%
37 | O=C(NCCOc1ccccc1)c1cncc(Br)c1 | -26.8%
38 | CCC(C)c1ccc(NC(=O)C2CC2)cc1 (stereo not drawn) | 5.22%
39 | Cl.O=C(Cc1ccccc1)NC1CCN(Cc2ccccc2)CC1 | 1.21%
40 | CC(C)CCNC(=O)NC(=O)CSc1nnc(-c2ccccc2Br)o1 | -5.73%
41 | Cc1cc(C)nc(NC2=NCCN2C(=O)NC2CCCCC2)n1 | -17.7%
42 | CCSCc1nnc(SCC(=O)Nc2cccc(C(C)=O)c2)n1C | 11.9%
43 | CNS(=O)(=O)c1cccc(C(=O)OCC(=O)NCCCc2ccccc2)c1 | -5.42%
44 | CCOC(=O)N1CCC(N2Cc3cccc(C(=O)NCc4ccccc4OC)c3C2=O)CC1 | -71.2%
45 | O=C(CNC(=O)c1ccco1)Nc1ccncc1 | -5.14%
